Experimental data from PubChem BioAssay (NCI).
Compounds without any hit were thinned out: in the full panel of roughly 83,000, 20% have a hit.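 Cells were grown in 96-well plates and exposed to the test compound at a single concentration for 48 hours; results are reported as percent growth, with values below 10 considered active.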 Values without a mark were called inactive. Calls of active or inactive are those of the source.

What follows are compounds tested on SNB-75 CNS (assay: NCI-60 one-dose screen, 48 h (100 = growth as untreated, 0 = no growth, -100 = all killed)). Conditions: 10 µM unless noted.
Method: Growth inhibition of the SNB-75 human tumor cell line is measured as a screen for anti-cancer activity. Cells are grown in 96 well plates and exposed to the test compound for 48 hours. Compounds are tested at a single concentration, which is 10^-5 M for most compounds. The reported endpoint is percent growth (GI% or GIPRCNT), where numbers from 0 - 100% represent growth inhibition, and numbers from -100% - 0 represent cell death. For example, a value of 40 represents 60% growth inhibition. A value of 0 means no net growth occurred over the course of the experiment. A value of -40 indicates 40% of cells at the beginning of the experiment died by the end of the experiment. A value of -100 means all cells are dead at the end of the experiment.
NCI-60 Human Tumor Cell Lines Screen was performed using the standard one-dose NCI protocol, which is described in more detail at https://dtp.cancer.gov/discovery_development/nci-60/default.htm.
Compounds with GIPRCNT values below 10 were considered active. Activity score was based on GIPRCNT using the following formula: […]
Score is 0 for GIPRCNT values of 100 or above, 50 for GIPRCNT values of 0, and 100 for GIPRCNT values of -100.
In the case of NC(N)=Nc1ccc(Oc2cccc(NC(N)=Nc3ccc(Cl)c(C(F)(F)F)c3)c2)cn1, the growth is reported as 69.3%.
Compound COc1ccc([C@@H]2[C@@H](O)C(=O)N2c2cc(OC)c(OC)c(OC)c2)cc1F has a growth of 17.6%.
Compound Cc1cc(C(NC(=O)CCCCCNc2cccc3c2C(=O)N(C2CCC(=O)NC2=O)C3=O)c2ccc3c(c2)OC(F)(F)O3)c(O)c2ncccc12 (stereo not given) has a growth of 50.8%.
COc1ccc2c(c1)Oc1nc(N)c(C#N)c(N)c1C2Sc1ccc(C)cc1 (stereo not given) was tested, and the growth was 88.7%.
With Cc1ccc2c(c1)C13C(=C2Br)CCCN1C(=O)c1ccccc13 (stereo not given) the growth was 89.9%.
Nc1nc(Nc2ccccc2SSc2ccccc2Nc2nc(N)nc(-c3cccc(Br)c3)n2)nc(-c2cccc(Br)c2)n1 was tested, and the growth was 53.9%.
CC(C)c1ccc(NCc2cn(-c3ccc(C(=O)O)cc3)nc2-c2cc(C(F)(F)F)cc(C(F)(F)F)c2)cc1 gave a growth of 89%.
CS(=O)(=O)c1ccc(-n2cc(/C=N/O)c(-c3ccccc3)n2)cc1 was tested, and the growth was 87.7%.
NC(N)=Nc1ccc(Oc2cccc(NC(N)=Nc3ccc(I)cc3F)c2)cc1 showed a growth of 73.2%.
With O=c1[nH]c2ccccc2cc1CSc1ccccc1Nc1nccc(-c2ccc(Cl)cc2)n1 the growth was 71.7%.
Work on CCCCCc1ccc(S(=O)(=O)Nc2cc(-c3csc(NC(=O)CN4CCN(C)CC4)n3)ccc2OC)cc1 yielded a growth of 91.2%.
Cc1[nH]c(C(=O)Nc2ccccc2OCc2cccc(C(=O)N3CCC[C@@H](N)C3)c2)c(Cl)c1Cl was tested, and the growth was -96.3% (active).
For C[C@@H](Nc1ncnc2ccc(-c3cnc(Cl)c(NS(C)(=O)=O)c3)cc12)c1ccccc1, the growth was -14.7% (active).
With C=CCn1c(SCC(=O)Nc2ccc(C(=O)/C=C/c3cccc([N+](=O)[O-])c3)cc2)nnc1-c1c[nH]c2ccccc12 the growth was 97%.
O=C(CCn1c[n+](CC(=O)c2ccc(F)cc2)c2ccccc21)Nc1cccc2cccnc12 was tested, and the growth was 75.6%.
For N#Cc1cnc2ccc(-c3cnc4[nH]ncc4c3)cc2c1N1CCc2cc(F)c(Cl)cc21, the growth was -9.27% (active).
For COc1cc(C2N=C(NNc3ccccc3)NC(C)=C2C(C)=O)ccc1O (stereo not given), the growth was 88.6%.
For COc1cc(Cn2cc3c(c2)-c2onc(CN4CCOCC4)c2CC3)cc(OC)c1OC, the growth was 117%.
O=C(O)c1cn(C2CC2)c2cc(N3CCN(C(=O)CN4C(=O)CSC4=O)CC3)c(F)cc2c1=O showed a growth of 45.3%.
Work on Cc1nc2ncc(-c3ccc4ncnc(NCc5ccccc5)c4c3)cc2[nH]1 yielded a growth of 13%.
O=C1Nc2ccccc2/C1=C/c1ccc(CO)n1-c1ccc(Cl)cc1 gave a growth of 32.8%.
For CC(C)(C)c1ccc(C(=O)Nc2sc3c(c2C(N)=O)CC/C(=N\O)C3)cc1, the growth was 44.2%.
For Cc1cc(-c2ccc(Cl)cc2)n(Cc2nnc(SCC(=O)Nc3ccc(S(N)(=O)=O)cc3)n2-c2ccc([N+](=O)[O-])cc2)n1, the growth was 129%.
Work on CCOc1cccc(-c2nc3sccn3c2-c2ccnc(S(C)(=O)=O)n2)c1 yielded a growth of 98.4%.
Work on CNC(=O)c1cc(-n2ccc3cc(NC(=O)Nc4ccc(N5CCOCC5)c(C(F)(F)F)c4)ccc32)ccn1 yielded a growth of 17.1%.
With COc1ccccc1-n1cc(C#N)c(N)c1C(=O)c1ccc(Cl)cc1 the growth was 62.3%.
With c1cc(-c2nc3ccc4[nH]ncc4c3c3c2CCCC3)[nH]n1 the growth was 60.3%.
CC1(C)CC[C@]2(C(=O)N3CCOCC3)CC[C@]3(C)C(=CC[C@@H]4[C@@]5(C)C/C(=C/c6ccco6)C(=O)C(C)(C)[C@@H]5CC[C@]43C)[C@@H]2C1 showed a growth of 28.6%.
For COc1cc(OC)c(S(N)(=O)=O)cc1C(C)=O, the growth was 130%.
CCNC(=O)N1CCc2cc(OC)c(OCCc3ccc(OC)cc3)cc2C1c1ccc([N+](=O)[O-])cc1C (stereo not given) was tested, and the growth was 21%.
With CN1c2ccccc2Sc2cc(C=C(C#N)C#N)ccc21 the growth was 79.8%.
CS(=O)(=O)Nc1cc(-c2ccc3ncc(C#N)c(Nc4cccc(Cl)c4F)c3c2)cnc1Cl was tested, and the growth was 47.9%.
In the case of CC(C)(C)c1ccc(C(=O)Nc2nc3ccc(O)cc3s2)cc1, the growth is reported as 96.2%.
Work on COc1cccc(O)c1/C=C(/C)c1ccc2c(OC)cccc2[o+]1 yielded a growth of 97.1%.
CS(=O)(=O)c1ncc(-c2ccccc2)cn1 gave a growth of 110%.
COc1cc(OC)c(S(N)(=O)=O)cc1C(=O)/C=C/c1ccc(C)cc1 was tested, and the growth was 1.82% (active).
O=C(c1ccc(O)cc1)[C@@H]1CN[C@@]2(C(=O)Nc3ccccc32)[C@H]1c1ccc(F)cc1 showed a growth of 103%.
COc1ccc([C@@H]2c3[nH]c4ccccc4c3C[C@H]3C(=O)N(C4CCN(CC5CCCCC5)CC4)CC(=O)N23)c(OC)c1 gave a growth of 83.2%.
Compound COc1ccc([C@H]2[C@H](O)C(=O)N2c2cc(OC)c(OC)c(OC)c2)cc1F has a growth of 19%.
CCCCCc1ccc(S(=O)(=O)Nc2cccc(-c3csc(NC(=O)CN4CCN(C)CC4)n3)c2)cc1 was tested, and the growth was 89.5%.
